The supplement of paper PMC11732987, “Enantioselective OTUD7B fragment discovery through chemoproteomics screening and high-throughput optimisation” (Communications Chemistry, 2025)

Key:
Test in all cases: log2 ratio of Biotin-Ahx-Ub-VS probe labelling (fragment/DMSO); higher = less target engagement (more negative = stronger competition), active = hit call of the paper (q ≤ 0.05, log2 ratio ≤ -1)
Conditions in all cases: compound concentration: 200 uM; treatment time: 3 h
OTUD6B = target: T1, OTUD6B (UniProt Q8N6M0)
T1 sequence (whole entry): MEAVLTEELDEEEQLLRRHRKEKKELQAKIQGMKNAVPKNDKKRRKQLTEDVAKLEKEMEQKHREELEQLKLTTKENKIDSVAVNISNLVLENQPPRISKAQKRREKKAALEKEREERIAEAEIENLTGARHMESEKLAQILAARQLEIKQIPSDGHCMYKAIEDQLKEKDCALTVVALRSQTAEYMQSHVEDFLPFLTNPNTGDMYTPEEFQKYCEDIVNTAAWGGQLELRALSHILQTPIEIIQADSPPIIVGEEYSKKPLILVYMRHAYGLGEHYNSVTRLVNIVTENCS
Procedure, shortened: (§1)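 HEK293T lysate, 495 µg per sample in Tris/CHAPS/IGEPAL buffer with protease inhibitors, was treated in triplicate with fragment at 200 µM or vehicle for 3 h and then with Biotin-Ahx-Ub-VS at 0.5 µM final for 1 h. Labelled DUBs were NeutrAvidin-enriched, digested with LysC and trypsin, and run by diaPASEF LC-MS/MS. Spectronaut label-free quantities were global-median-normalised, and values are average log2 fragment/vehicle ratios by unpaired t-test on proteins with ≥2 unique peptides.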

OTUD7B = target: T2, OTUD7B (UniProt Q6GQQ9)
T2 sequence (whole entry): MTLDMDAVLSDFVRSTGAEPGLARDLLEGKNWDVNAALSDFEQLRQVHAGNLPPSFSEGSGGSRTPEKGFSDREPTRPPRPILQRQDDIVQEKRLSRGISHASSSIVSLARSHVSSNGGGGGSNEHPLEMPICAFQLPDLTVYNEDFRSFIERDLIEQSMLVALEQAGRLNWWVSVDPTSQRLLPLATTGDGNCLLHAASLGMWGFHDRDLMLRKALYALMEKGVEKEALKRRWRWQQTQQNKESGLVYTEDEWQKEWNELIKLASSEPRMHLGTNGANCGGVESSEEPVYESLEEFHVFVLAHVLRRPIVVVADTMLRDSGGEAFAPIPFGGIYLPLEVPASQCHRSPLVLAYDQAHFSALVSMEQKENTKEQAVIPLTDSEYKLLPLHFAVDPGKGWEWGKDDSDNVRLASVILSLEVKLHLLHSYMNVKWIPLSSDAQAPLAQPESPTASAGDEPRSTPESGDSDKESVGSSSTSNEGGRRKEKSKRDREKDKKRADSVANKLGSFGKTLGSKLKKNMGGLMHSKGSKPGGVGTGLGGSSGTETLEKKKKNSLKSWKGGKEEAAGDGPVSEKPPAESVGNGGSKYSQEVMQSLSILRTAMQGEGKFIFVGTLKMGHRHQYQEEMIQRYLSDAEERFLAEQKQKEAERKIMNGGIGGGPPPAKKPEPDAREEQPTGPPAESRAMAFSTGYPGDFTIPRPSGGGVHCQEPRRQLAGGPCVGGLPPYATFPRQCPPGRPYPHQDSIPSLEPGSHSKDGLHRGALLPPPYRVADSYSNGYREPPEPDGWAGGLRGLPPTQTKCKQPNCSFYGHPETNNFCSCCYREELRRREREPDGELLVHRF
Procedure, shortened: as §1

PRPF8 = PRPF8 (UniProt Q6P2Q9)
Procedure, shortened: as §1

PSMD7 = target: T3, PSMD7 (UniProt P51665)
T3 sequence (whole entry): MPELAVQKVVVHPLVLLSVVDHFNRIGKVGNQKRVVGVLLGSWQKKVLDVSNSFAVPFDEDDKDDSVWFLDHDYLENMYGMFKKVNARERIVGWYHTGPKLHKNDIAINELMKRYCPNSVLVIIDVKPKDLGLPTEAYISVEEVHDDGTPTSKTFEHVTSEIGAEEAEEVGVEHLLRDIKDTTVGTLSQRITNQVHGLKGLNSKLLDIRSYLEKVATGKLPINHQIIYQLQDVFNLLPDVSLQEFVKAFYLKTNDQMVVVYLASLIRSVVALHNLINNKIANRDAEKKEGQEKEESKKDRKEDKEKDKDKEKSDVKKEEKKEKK
Procedure, shortened: as §1

UCHL1 = UCHL1 (UniProt P09936)
Chain of UCHL1 (P09936 whole entry, looked up): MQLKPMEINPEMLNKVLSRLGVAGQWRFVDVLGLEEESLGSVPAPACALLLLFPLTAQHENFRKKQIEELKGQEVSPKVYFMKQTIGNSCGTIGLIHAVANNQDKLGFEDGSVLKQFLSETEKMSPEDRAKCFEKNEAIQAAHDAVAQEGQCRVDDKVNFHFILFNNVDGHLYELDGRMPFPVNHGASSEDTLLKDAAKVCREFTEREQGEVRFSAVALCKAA
Procedure, shortened: as §1

UCHL3 = target: T4, UCHL3 (UniProt P15374)
T4 sequence (whole entry): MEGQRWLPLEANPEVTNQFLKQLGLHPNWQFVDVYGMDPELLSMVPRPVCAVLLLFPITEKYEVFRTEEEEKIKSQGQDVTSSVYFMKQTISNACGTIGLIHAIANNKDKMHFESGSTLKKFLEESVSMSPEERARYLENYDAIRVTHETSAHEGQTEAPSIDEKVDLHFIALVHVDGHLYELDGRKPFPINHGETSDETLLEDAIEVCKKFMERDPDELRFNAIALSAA
Procedure, shortened: as §1

UCHL5 = target: T5, UCHL5 (UniProt Q9Y5K5)
T5 sequence (whole entry): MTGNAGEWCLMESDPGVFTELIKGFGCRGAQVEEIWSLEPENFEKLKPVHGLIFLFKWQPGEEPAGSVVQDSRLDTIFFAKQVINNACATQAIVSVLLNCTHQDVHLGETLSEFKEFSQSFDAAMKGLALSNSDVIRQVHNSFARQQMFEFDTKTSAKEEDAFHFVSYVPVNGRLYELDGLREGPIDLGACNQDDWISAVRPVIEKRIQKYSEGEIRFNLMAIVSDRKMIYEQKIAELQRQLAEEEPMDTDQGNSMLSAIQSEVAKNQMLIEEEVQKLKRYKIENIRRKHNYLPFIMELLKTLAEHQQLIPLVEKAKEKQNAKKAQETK
Procedure, shortened: as §1

USP10 = USP10 (UniProt Q14694)
Chain of USP10 (Q14694 whole entry): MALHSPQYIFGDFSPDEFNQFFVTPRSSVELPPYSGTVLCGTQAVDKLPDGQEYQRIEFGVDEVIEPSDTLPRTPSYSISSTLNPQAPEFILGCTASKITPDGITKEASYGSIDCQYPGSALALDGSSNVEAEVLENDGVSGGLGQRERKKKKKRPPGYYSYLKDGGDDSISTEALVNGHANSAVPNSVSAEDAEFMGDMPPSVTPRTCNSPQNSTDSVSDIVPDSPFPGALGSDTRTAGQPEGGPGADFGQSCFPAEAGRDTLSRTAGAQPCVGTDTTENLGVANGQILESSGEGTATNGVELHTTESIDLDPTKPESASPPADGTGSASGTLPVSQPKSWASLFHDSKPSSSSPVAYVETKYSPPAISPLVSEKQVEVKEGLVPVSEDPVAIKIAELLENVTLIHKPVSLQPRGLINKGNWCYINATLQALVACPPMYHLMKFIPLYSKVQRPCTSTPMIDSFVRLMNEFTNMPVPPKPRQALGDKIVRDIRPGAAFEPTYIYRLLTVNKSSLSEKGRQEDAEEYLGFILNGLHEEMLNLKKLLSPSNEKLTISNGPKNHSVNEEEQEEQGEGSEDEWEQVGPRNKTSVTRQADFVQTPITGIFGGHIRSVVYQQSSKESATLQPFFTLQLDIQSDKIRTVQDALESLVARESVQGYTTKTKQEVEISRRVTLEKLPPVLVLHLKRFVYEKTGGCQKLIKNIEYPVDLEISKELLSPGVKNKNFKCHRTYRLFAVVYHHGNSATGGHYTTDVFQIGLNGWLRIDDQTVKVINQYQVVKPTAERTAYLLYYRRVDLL
Procedure, shortened: as §1

USP15 = target: T6, USP15 (UniProt Q9Y4E8)
T6 sequence (whole entry): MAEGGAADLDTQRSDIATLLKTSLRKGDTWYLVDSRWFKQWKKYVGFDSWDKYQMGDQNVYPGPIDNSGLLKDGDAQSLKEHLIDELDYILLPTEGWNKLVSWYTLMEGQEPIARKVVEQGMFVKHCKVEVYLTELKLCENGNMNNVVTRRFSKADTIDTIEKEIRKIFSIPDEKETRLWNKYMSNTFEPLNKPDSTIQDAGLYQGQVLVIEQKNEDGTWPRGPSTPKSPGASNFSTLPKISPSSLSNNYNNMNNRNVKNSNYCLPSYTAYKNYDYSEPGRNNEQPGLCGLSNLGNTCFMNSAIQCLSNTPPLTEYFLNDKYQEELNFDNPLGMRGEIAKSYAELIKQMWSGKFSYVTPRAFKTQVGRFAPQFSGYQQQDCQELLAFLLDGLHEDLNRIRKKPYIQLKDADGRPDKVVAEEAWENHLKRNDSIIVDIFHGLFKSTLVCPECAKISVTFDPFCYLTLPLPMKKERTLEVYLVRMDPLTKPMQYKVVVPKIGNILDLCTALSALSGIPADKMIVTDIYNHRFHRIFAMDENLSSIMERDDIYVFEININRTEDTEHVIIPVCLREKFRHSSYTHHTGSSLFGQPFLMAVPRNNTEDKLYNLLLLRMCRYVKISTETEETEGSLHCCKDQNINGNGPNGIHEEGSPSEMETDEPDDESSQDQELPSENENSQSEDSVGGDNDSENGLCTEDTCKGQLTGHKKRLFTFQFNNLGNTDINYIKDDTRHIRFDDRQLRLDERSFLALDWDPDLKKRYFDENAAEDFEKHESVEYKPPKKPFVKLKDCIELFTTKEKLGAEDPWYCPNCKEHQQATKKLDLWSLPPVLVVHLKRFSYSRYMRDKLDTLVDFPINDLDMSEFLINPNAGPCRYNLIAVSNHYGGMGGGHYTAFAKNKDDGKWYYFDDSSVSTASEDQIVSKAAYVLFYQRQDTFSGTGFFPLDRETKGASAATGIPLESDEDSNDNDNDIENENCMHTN
Procedure, shortened: as §1

USP16 = USP16 (UniProt Q9Y5T5)
Chain of USP16 (Q9Y5T5 whole entry, looked up): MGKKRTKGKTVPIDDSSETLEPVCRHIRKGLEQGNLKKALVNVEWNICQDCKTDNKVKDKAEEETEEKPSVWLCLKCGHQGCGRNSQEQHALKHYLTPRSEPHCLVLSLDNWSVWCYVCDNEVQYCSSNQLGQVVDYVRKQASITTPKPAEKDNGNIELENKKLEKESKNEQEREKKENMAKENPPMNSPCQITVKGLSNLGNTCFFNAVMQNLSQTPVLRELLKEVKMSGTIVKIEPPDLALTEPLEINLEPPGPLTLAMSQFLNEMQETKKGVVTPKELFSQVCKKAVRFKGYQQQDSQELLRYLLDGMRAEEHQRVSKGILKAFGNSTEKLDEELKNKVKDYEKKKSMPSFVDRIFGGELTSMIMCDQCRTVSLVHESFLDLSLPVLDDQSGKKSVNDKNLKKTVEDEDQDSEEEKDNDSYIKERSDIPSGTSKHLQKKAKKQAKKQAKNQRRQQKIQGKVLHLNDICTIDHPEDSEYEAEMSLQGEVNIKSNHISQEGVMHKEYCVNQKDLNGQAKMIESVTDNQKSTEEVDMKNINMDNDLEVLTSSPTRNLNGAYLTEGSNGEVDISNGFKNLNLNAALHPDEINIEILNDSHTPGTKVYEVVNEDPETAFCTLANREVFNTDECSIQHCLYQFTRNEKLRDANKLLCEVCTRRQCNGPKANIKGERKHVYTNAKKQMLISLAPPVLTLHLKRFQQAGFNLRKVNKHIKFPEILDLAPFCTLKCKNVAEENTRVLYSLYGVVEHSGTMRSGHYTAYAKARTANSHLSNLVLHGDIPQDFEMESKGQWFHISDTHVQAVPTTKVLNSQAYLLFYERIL
Procedure, shortened: as §1

Measured: log2 ratio of Biotin-Ahx-Ub-VS probe labelling

Cc1cccc(N2CCC(NC(=O)CCl)C2=O)c1 (stereo not given)
active: OTUD7B -1.61 | UCHL1 -1.87
inactive: OTUD6B -0.339 | PRPF8 -0.232 | PSMD7 -0.248 | UCHL3 0.0361 | UCHL5 -0.503 | USP10 -0.133 | USP15 -0.299 | USP16 -0.021
